Rows were chosen to be rich in hits. Some 2.8% of all compounds tested hit in one or more screens of this group.
IP6K1 inh: blocks human inositol hexakisphosphate kinase 1; activity change, % (series mostly up to about 58 µM); AID 1645851; Q92551; IP6K1 kinase, ADP-Glo luminescence, 2 h; active compounds read low; actives 0.81% (n = 140,000); in the data active = activity change below about -25%; also: % is scaled to controls: 0 for no effect and ±100 for the full control effect
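ADP-Glo luminescence measures ADP made by human IP6K1 during a 2 h RT reaction with ATP/IP6 (mix at 1.3 mM/130 uM); top library doses 57.5 and 19.1 uM final.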
SNCA expr inh: SNCA gene expression inhibition | HEK-293 SNCA-luciferase knock-in, luminescence, 24 h | Potency, µM (doses to about 57.2 µM), for the others: at the highest dose activity change, negative = inhibition, usual class: inhibitors | actives 0.17% (n = 140,000) | AID 1671194;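 also: potency is read from the fitted curve at half-maximal effect; plate controls were DMSO cells for no effect and cell-free wells for full effect; nearly all actives have a fitted effect of over 45% in size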
SNCA viab count: counter-screen for SNCA expression inhibitors: cell viability | HEK-293-SNCA-luc viability, GF-AFC fluorescence, 24 h | Potency, µM (series often up to 57.1 µM), inactives show at the top dose activity change, negative = cytotoxicity, hits mostly cytotoxic | actives 0.12% (n = 150,000) | AID 1671193;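 also: potency is read from the fitted curve at half-maximal effect; 0% = DMSO-treated cells and -100% = medium-only wells without cells; nearly all actives have a fitted effect of over 30% in size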
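Cytotoxicity counterscreen: after 24 h compound treatment of genome-edited SNCA-luciferase HEK-293 cells, live-cell protease substrate GF-AFC read by fluorescence after 30 min; activity scaled between DMSO (0%) and medium-only (-100%), curves Hill-fitted.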
KDM5B inh: blocks human KDM5B histone demethylase activity | AID 1347165 | KDM5B demethylase, FDH-coupled NADH fluorescence (FDH is formaldehyde dehydrogenase) | actives 2.6% (n = 220,000) | Potency, µM (doses to about 57.7 µM), usual class: inhibitors | Q9UGL1; also: potency is read from the fitted curve at half-maximal effect; 0% is about no effect; nearly all actives have a fitted effect of over 70% in size
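Coupled FDH/NAD⁺ fluorescence readout. KDM5BΔAP 200 nM final; compound titration, 10 min RT preincubation; substrate mix 12.5 µM H3K4me3, 25 µM 2-OG, 50 µM Fe(II), 100 µM ascorbate, 0.25 mM NAD⁺, 0.25 U/mL FDH; ΔRFU over 30 min.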
Numbers without * were called inactive; i = inactive; ? = inconclusive; . = no result given; ! = not confirmed by another sample; [ ] = dose if it differs, or a comment. Unless noted, calls follow the shape of the dose curve; as a rule, active = well fitted curve in the direction sought with a large enough effect; inconclusive = small, poorly fitted or top-dose-only effect, or another doubt; inactive = no such curve, though single readings can be large; an effect the other way counts as inactive or inconclusive.

SMILES	IP6K1 inh	SNCA expr inh	SNCA viab count	KDM5B inh
O=C(NC1CCCC1)c1ccc(-c2ccc(N3CCCCC3)nc2)cc1	2	6%	1%	11µM*
COc1ccc(-c2cnc3[nH]cc(CC(=O)N4CCN(c5ccccn5)CC4)c3c2)cc1	-9	39%[87.6 µM]	-22%[87.6 µM]	28µM*
Cn1cc(CN2CC[C@@H](c3ccc4c(c3)OCO4)[C@H](O)C2)c2ccccc21	-1	9%	9%	?
O=C(c1nc(-c2ccc(F)cc2)c2ccccn12)N1CCCC1	0	14%[87.6 µM]	-17%[87.6 µM]	i
CC(C)n1nc(OC(C)(C)C(=O)NC2CCOCC2)c2cc(CN3CCOCC3)ccc21	8	-19%	-2%	32µM*
O=c1[nH]nc(SCc2ccccc2Cl)n1-c1ccc2c(c1)OCCO2	.	.	.	i
Cc1ccc(S(=O)(=O)NCC(=O)O)cc1C	.	.	.	i
CCc1ccc(-c2nn(C)c(=O)c3c2CCCC3)cc1S(=O)(=O)Nc1ccccc1	.	.	.	i
Cc1cc(C(=O)O)ccc1-c1ccc(C=C(C#N)C#N)o1	.	.	.	i
CCc1ccc(C(NC(=O)Cn2nc(C)c3ccccc3c2=O)C(C)C)cc1 (stereo not drawn)	.	.	.	i
CS(=O)(=O)Oc1ccc2c(c1)O/C(=C\c1ccc3c(c1)OCO3)C2=O	.	.	.	i
CCn1nccc1C(=O)NCCn1ccn2nc(-c3ccc(C)c(C)c3)cc2c1=O	-6	23%	-29%	35µM*
N#CC(C(=O)CC1CCCCC1)C(=O)Nc1ccccc1Cl (stereo not drawn)	.	.	.	i
COc1ccc(Oc2cc(CNS(=O)(=O)N3CCOCC3)ccn2)cc1	.	.	.	i
Cc1ccc(C2=NC3(CCN(C(=O)c4cc(F)ccc4Cl)CC3)ON2)cc1	16	95%	-6%	i
COc1cccc(-c2ccnc3nc(C4CCC4)nn23)c1	-10	2%	2%	28µM*
Cc1noc(C)c1[S+](=O)([O-])N1CCCC2(COc3ccccc3C(=O)N2)C1 (stereo not drawn)	15	?	?	25µM*
Cc1ccc(SCc2ccc(C(=O)Nc3cccc(C)c3C)cc2)cc1	.	.	.	i
O=C(O)CCCC1OC(CCCC(=O)O)OC(CCCC(=O)O)O1 (stereo not drawn)	.	.	.	i
CC(C)CC(=O)Nc1n[nH]c2c1CN(C(=O)C1CCN(C)CC1)C2(C)C	5	0.54µM*	?	.
CCCCS(=O)(=O)N1CCc2n[nH]c(=O)n2CC1	-13	-7%	-1%	20µM*
CN(C)C(=O)N1CCCn2nc(CNC(=O)c3sccc3N)cc2C1	21	5%	1%	35µM*
CC1(COc2cccnc2)COc2ccc(C(=O)NCC3CCOCC3)cc2N1 (stereo not drawn)	1	-8%[87.6 µM]	8%[87.6 µM]	35µM*
COc1cc(NC(=O)c2cc3c(N4CCSCC4)nc(C)cn3n2)cc(OC)c1OC	0	7%	-9%	22µM*
Cc1cn2nc(C(=O)NCc3ccncc3)cc2c(N2CCSCC2)n1	-4	-4%	27%	i
SMILES	IP6K1 inh	SNCA expr inh	SNCA viab count	KDM5B inh
Cc1ccsc1C(=O)NCc1nnc2ccc(-c3ccc(Cl)cc3)nn12	7	-24%	-13%	32µM*
COc1ccc(CN2CCOC[C@H]2c2ncc(-c3ccc(S(C)(=O)=O)cc3)[nH]2)cc1	-1	?	-4%[87.6 µM]	35µM*
O=C(Cn1ccn2nc3c(c2c1=O)CCCCC3)Nc1cc(F)ccc1F	6	0%	5%	28µM*
Cc1c2cnn(CC(=O)NCc3cccs3)c(=O)c2c(C)n1Cc1ccccc1	.	.	.	i
C[N+](C)([O-])CCNc1ccc(NCC[N+](C)(C)[O-])c2c1C(=O)c1c(O)ccc(O)c1C2=O	.	-14%	-15%	.
Cc1onc(C(=O)NCc2ccc3[nH]c(-c4ccc(F)cc4)c(C)c3c2)c1CO	-3	0%	-21%	?
COc1ccc(C(=O)Nc2ccc(-c3noc([C@@H]4CCCN4Cc4ccc(F)cc4)n3)cn2)cc1	3	-15%	-21%	?
OC1COc2ccccc2OCCOCCOc2ccccc2OC1	.	.	.	i
COc1ccccc1-c1nc(-c2nnn3c2COC(c2ccc(Cl)cc2)C3)no1 (stereo not drawn)	-13	-19%	-6%	14µM*
COc1ccc(-c2cc3c(=O)n(CCNC(=O)Cc4ccsc4)ccn3n2)cc1	-7	-20%	?	28µM*
Cc1ccc(-c2ccc3nnc(CNC(=O)c4ccco4)n3n2)cc1	3	35%	1%	32µM*
O=C(c1ccc(Cl)cc1)N1CC2(CCCN2C2COC2)Cc2ccccc21 (stereo not drawn)	0	-8%	-12%	89µM*
COc1ccc(-c2noc([C@@H]3CCCN3C(=O)Cc3cccc(F)c3)n2)cc1OC	-1	5%	-13%	25µM*
O=C(O)CCc1ncc(-c2ccccc2F)o1	.	.	.	i
COc1cccc(CN[C@H]2[C@H](O)[C@H](O)C[C@@H]2c2ccc(N3CCOCC3)nc2)c1	0	-15%[87.6 µM]	-3%[87.6 µM]	35µM*
O=C(NCCc1ccc(Cl)cc1)c1nc(-c2cccc(C(F)(F)F)c2)c2cnccn12	0	?	-1%	32µM*
FC(F)(F)c1cccc(Nc2nc3nonc3nc2Nc2ccc(Cl)cc2)c1	4	11µM*	?	i
Cc1ccc(C(=O)N2CCCn3cc(-c4cccc(C#N)c4)nc32)cc1	7	73%	5%	32µM*
Cc1ccc(CN2CC[C@@H]3[C@H]2C(=O)NC[C@H](CCC(=O)N2CCN(c4ccccn4)CC2)N3C)cc1	4	19%	4%	32µM*
COc1ccc(NC(=O)c2c(NCc3cccc(OC)c3)sc3c2CCCC3)cc1	-1	?	5%	?
CN(C)c1cccc(-c2cnc(Nc3ccncc3)c3c2CCO3)c1	-15	8%[87.6 µM]	?	28µM*
C#CCNC(=O)c1cc(-c2ccc([S+](C)(=O)[O-])cc2)nc2c1cnn2C	-5	4%	-14%	32µM*
COc1ccc2[nH]c(C)c(C(=O)CN3CCCCC3C)c2c1 (stereo not drawn)	.	.	.	i
COC(=O)[C@@H]1Cc2c([nH]c3ccccc23)[C@H]2C[C@@H](NCCNC(C)=O)C[C@@H](c3ccc(C)cc3)N21	-11	-14%	2%	28µM*
COc1ccc(CN2CCN3C(=O)N(Cc4ccc(C)cc4)C[C@H]3C2)cc1	-2	-28%[87.6 µM]	-3%[87.6 µM]	i
Cc1ccc(NC(=O)c2cc3n(n2)CC(c2ccc4c(c2)OCO4)OC3)cc1Cl (stereo not drawn)	-7	1%	4%	28µM*
Cc1cc(=O)n(CC(=O)Nc2ccc(Cl)cc2)c(N2CCc3ccccc3C2)n1	17	?	-14%	?
CCCOc1nccnc1NC1CCN(C(=O)C2CCCO2)CC1 (stereo not drawn)	4	14%	10%	25µM*
Cc1cc(C)cc(C(=O)NC2CCN(c3cc(-c4ccc(F)cc4)[nH]n3)C2)c1 (stereo not drawn)	1	?	?	?
O=C([C@H]1CCC[C@@H](O)C1)N1CCN(c2ccc3nccn3n2)CC1	18	9%	4%	28µM*
